Laboratory results as given in the supplement of paper PMC6607015.
Structures can show the parent of a compound that is named as a salt.

Assays:
Details in all cases: compound concentration in added solution (µM; 5 µl added to 20 µl cells): 10; 18 h
A431 [1] = assay: LBPA endosome anti-LBPA integrated intensity (sum per cell), Z-score; higher = more LBPA staining
Method in brief: (§1)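 HeLa MZ or A431 cells (3,500/well in 20 µl) were seeded onto 5 µl of 10 µM compound solution in duplicate 384-well imaging plates, incubated 18 h, then fixed in 4% PFA. Cells were stained with 6C4 anti-LBPA antibody, filipin, propidium iodide and CellTracker green, and four 20× images were taken per well. MetaXpress segmentation gave per-cell integrated LBPA or filipin intensity, either whole-cell or within LBPA endosomes. Values are Z-scores normalised in AcuityXpress.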

HeLa MZ [2] = assay: as above
Method in brief: as §1

A431 [3] = assay: whole-cell filipin (free cholesterol) integrated intensity, Z-score; higher = more cholesterol staining
Method in brief: as §1

HeLa MZ [4] = assay: as above
Method in brief: as §1

A431 [5] = assay: filipin (cholesterol) integrated intensity within LBPA endosomes, Z-score; higher = more cholesterol in LBPA endosomes
Method in brief: as §1

HeLa MZ [6] = assay: as above
Method in brief: as §1

| SMILES | LBPA endosome anti-LBPA integrated intensity (z-score) (A431 [1]) | LBPA endosome anti-LBPA integrated intensity (z-score) (HeLa MZ [2]) | whole-cell filipin (z-score) (A431 [3]) | whole-cell filipin (z-score) (HeLa MZ [4]) | filipin (z-score) (A431 [5]) | filipin (z-score) (HeLa MZ [6]) |
| --- | --- | --- | --- | --- | --- | --- |
| CN(C(=O)CN(CCO)CC(=O)N(C)C(C)(C)Cc1ccccc1)C(C)(C)Cc1ccccc1 [Oxethazaine] | 1.71 | 0.996 | 1.26 | 0.298 | 1.53 | 2.17 |
| CC[C@H]1OC(=O)[C@H](C)[C@@H](O[C@H]2C[C@@](C)(OC)[C@@H](O)[C@H](C)O2)[C@H](C)[C@@H](O[C@@H]2O[C@H](C)C[C@H](N(C)C)[C@H]2O)[C@](C)(O)C[C@@H](C)[C@@H]2N[C@@H](COCCOC)O[C@H]([C@H]2C)[C@]1(C)O [Dirithromycin] | -0.436 | -0.0354 | -0.786 | -0.252 | -0.507 | -0.38 |
| CN(C)[C@@H]1C(O)=C(C(=O)NCNCCCC[C@H](N)C(=O)O)C(=O)[C@@]2(O)C(O)=C3C(=O)c4c(O)cccc4[C@@](C)(O)[C@H]3C[C@@H]12 [Lymecycline] | -0.193 | 0.509 | 0.136 | 0.267 | -0.319 | -0.559 |
| CCOC(=O)[C@H](CCc1ccccc1)N[C@@H](C)C(=O)N1Cc2ccccc2C[C@H]1C(=O)O [Quinapril HCl] | -0.508 | -0.151 | -0.267 | -0.543 | -0.453 | -0.577 |
| c1ccc([C@H]2CN3CCSC3=N2)cc1 [Levamisole hydrochloride] | -0.398 | 0.59 | -0.758 | -0.886 | -0.52 | -0.182 |
| CC1(C)O[C@@H]2C[C@H]3[C@@H]4C[C@H](F)C5=CC(=O)C=C[C@]5(C)[C@H]4[C@@H](O)C[C@]3(C)[C@]2(C(=O)CO)O1 [Flunisolide] | -0.32 | -1.26 | -0.035 | -0.18 | -0.256 | -0.365 |
| NC(N)=Nc1nc(CSCC/C(N)=N/S(N)(=O)=O)cs1 [Famotidine] | -0.5 | -0.604 | -0.838 | -0.898 | -0.447 | -0.623 |
| CC1CCc2c(N3CCC(O)CC3)c(F)cc3c(=O)c(C(=O)O)cn1c23 (stereo unspecified) [Nadifloxacin] | -0.419 | -1.21 | -0.24 | -0.254 | -0.402 | -0.471 |
| CN(C)CCN1C(=O)c2ccccc2N(C)c2ccccc21 [Dibenzepine hydrochloride] | -0.357 | 0.481 | -0.676 | -0.7 | -0.373 | 0.00611 |
| CC1(C)O[C@@H]2C[C@H]3[C@@H]4C[C@H](F)C5=CC(=O)C=C[C@]5(C)[C@@]4(F)[C@@H](O)C[C@]3(C)[C@]2(C(=O)CO)O1 [Fluocinolone acetonide] | -0.172 | -0.371 | 0.258 | 0.13 | -0.163 | -0.367 |
| NCc1ccccc1CC(=O)N[C@@H]1C(=O)N2C(C(=O)O)=C(CSc3nnnn3CC(=O)O)CS[C@H]12 [Ceforanide] | -0.318 | -0.0362 | -0.326 | -0.285 | -0.513 | -0.563 |
| NC(CO)C(=O)NNCc1ccc(O)c(O)c1O (stereo unspecified) [Benserazide hydrochloride] | -0.379 | 0.144 | -0.376 | -0.254 | -0.42 | -0.5 |
| CN[C@H](CC(C)C)C(=O)N[C@H]1C(=O)N[C@@H](CC(N)=O)C(=O)N[C@H]2C(=O)N[C@H]3C(=O)N[C@H](C(=O)N[C@H](C(=O)O)c4cc(O)cc(O)c4-c4cc3ccc4O)[C@H](O)c3ccc(c(Cl)c3)Oc3cc2cc(c3O[C@@H]2O[C@H](CO)[C@@H](O)[C@H](O)[C@H]2O[C@H]2C[C@](C)(N)[C@H](O)[C@H](C)O2)Oc2ccc(cc2Cl)[C@H]1O [Vancomycin hydrochloride] | -0.435 | -0.0824 | -0.355 | -0.041 | -0.42 | -0.35 |
| Cc1c(C)c2c(c(C)c1O)CCC(C)(COc1ccc(CC3SC(=O)NC3=O)cc1)O2 (stereo unspecified) [Troglitazone] | -0.514 | -0.51 | -0.29 | -0.287 | -0.459 | -0.355 |
| O=C(O)c1ccccc1C(=O)Nc1ccc(S(=O)(=O)Nc2nccs2)cc1 [Phthalylsulfathiazole] | -0.455 | -0.249 | -0.41 | -0.101 | -0.471 | -0.557 |
| CN(C)CCOC(=O)COc1ccc(Cl)cc1 [Meclofenoxate hydrochloride] | -0.454 | -0.858 | -0.411 | -0.563 | -0.417 | -0.533 |
| COc1ccc(NS(=O)(=O)c2ccc(N)cc2)nn1 [Sulfamethoxypyridazine] | -0.55 | -1.31 | -0.449 | -0.237 | -0.455 | -0.522 |
| NS(=O)(=O)c1cc2c(cc1Cl)N=C(CSCc1ccccc1)NS2(=O)=O [Benzthiazide] | -0.596 | -0.997 | -0.0125 | -0.328 | -0.513 | -0.593 |
| COC(=O)C1=C(C)NC(C)=C(C(=O)OC)C1c1ccccc1[N+](=O)[O-] [Nifedipine] | -0.346 | -0.877 | -0.739 | -0.61 | -0.513 | -0.614 |
| C=C1c2cccc(O)c2C(=O)C2=C(O)[C@]3(O)C(=O)C(C(N)=O)=C(O)[C@@H](N(C)C)[C@@H]3[C@@H](O)[C@H]12 [Methacycline hydrochloride] | -0.461 | -0.934 | 0.119 | -0.217 | -0.402 | -0.642 |
| CC(C)(Oc1ccc(C2CC2(Cl)Cl)cc1)C(=O)O (stereo unspecified) [Ciprofibrate] | -0.486 | -0.255 | -0.125 | -0.278 | -0.419 | -0.482 |
| COC1=CC(=O)C[C@@H](C)[C@]12Oc1c(Cl)c(OC)cc(OC)c1C2=O [Griseofulvin] | -0.41 | -0.867 | -0.73 | -1.73 | -0.468 | -0.516 |
| CC(=O)c1ccc2c(c1)N(CCCN1CCC(CCO)CC1)c1ccccc1S2 [Piperacetazine] | 4.58 | 1.54 | 2.51 | 1.35 | 3.1 | 3.21 |

| SMILES | LBPA endosome anti-LBPA integrated intensity (z-score) (A431 [1]) | LBPA endosome anti-LBPA integrated intensity (z-score) (HeLa MZ [2]) | whole-cell filipin (z-score) (A431 [3]) | whole-cell filipin (z-score) (HeLa MZ [4]) | filipin (z-score) (A431 [5]) | filipin (z-score) (HeLa MZ [6]) |
| --- | --- | --- | --- | --- | --- | --- |
| CCN(CC)C(=O)Nc1ccc(OCC(O)CNC(C)(C)C)c(C(C)=O)c1 (stereo unspecified) [Celiprolol HCl] | 0.0633 | 0.456 | -0.229 | -0.152 | -0.388 | -0.405 |
| CC(=O)Oc1cc(C(F)(F)F)ccc1C(=O)O [Triflusal] | -0.556 | -0.553 | -0.393 | 0.0625 | -0.513 | -0.544 |
| CCOC(=O)O[C@]1(C(=O)COC(=O)CC)CC[C@H]2[C@@H]3CCC4=CC(=O)C=C[C@]4(C)[C@H]3[C@@H](O)C[C@@]21C [Prednicarbate] | -0.408 | -0.375 | 0.46 | 0.0462 | -0.282 | -0.201 |
| C[C@H](O)C(=O)Nc1c(I)c(C(=O)NC(CO)CO)c(I)c(C(=O)NC(CO)CO)c1I [Iopamidol] | -0.637 | -1.5 | -0.34 | -0.1 | -0.494 | -0.379 |
| CC1(C)O[C@@H]2C[C@H]3[C@@H]4CCC5=CC(=O)CC[C@]5(C)[C@@]4(F)[C@@H](O)C[C@]3(C)[C@]2(C(=O)CCl)O1 [Halcinonide] | -0.266 | -0.708 | -0.0733 | 0.0912 | -0.203 | -0.18 |
| Cc1scc2c1N(C(=O)CN1CCN(C)CC1)c1ccccc1NC2=O [Telenzepine dihydrochloride] | -0.645 | 0.0897 | -0.931 | -0.897 | -0.595 | -0.401 |
| CC1=C(/C=C/C(C)=C/C=C/C(C)=C\C(=O)O)C(C)(C)CCC1 [Isotretinoin] | -0.383 | -0.562 | -0.622 | -0.961 | -0.488 | -0.54 |
| C[C@H]1NC(=O)NC1=O [Methylhydantoin-5-(D)] | -0.487 | -0.363 | -0.289 | -0.267 | -0.458 | -0.381 |
| CN(C)CCN(Cc1ccc(Cl)cc1)c1ccccn1 [Chloropyramine hydrochloride] | 0.629 | 4.98 | 1.63 | 5.51 | 1.05 | 1.3 |
| CN(C)CCOC(c1ccccc1)c1ccccc1.Cn1c(=O)c2[nH]c(Cl)nc2n(C)c1=O [Dimenhydrinate] | -0.457 | 0.504 | -0.514 | -0.355 | -0.463 | -0.165 |
| Cc1nccn1CC1CCc2c(c3ccccc3n2C)C1=O (stereo unspecified) [Ondansetron Hydrochloride] | 0.526 | 1.23 | -0.22 | 0.362 | -0.149 | 0.186 |
| C#C[C@]1(O)CC[C@H]2[C@@H]3CCc4cc(O)ccc4[C@H]3CC[C@@]21C [Ethinylestradiol] | -0.522 | -1.4 | -0.139 | -0.678 | -0.442 | -0.49 |
| CCCN(CCC)C(=O)C(CCC(=O)O)NC(=O)c1ccccc1 (stereo unspecified) [Proglumide] | -0.629 | -1.36 | -1.22 | -0.766 | -0.53 | -0.607 |
| Cc1cc(CC(=O)O)n(C)c1C(=O)c1ccc(Cl)cc1 [Zomepirac sodium salt] | -0.359 | 0.635 | -0.277 | 0.00846 | -0.413 | -0.439 |
| C[C@]12CCC(=O)C=C1CC[C@@H]1[C@@H]2[C@@H](O)C[C@@]2(C)[C@H]1CC[C@]2(O)C(=O)CO [Hydrocortisone base] | -0.41 | -0.249 | -0.675 | -0.6 | -0.327 | -0.44 |
| CN1CCN2c3ncccc3Cc3ccccc3C2C1 (stereo unspecified) [Mirtazapine] | -0.296 | 0.0872 | -0.206 | 0.74 | -0.391 | 0.392 |
| O=C1NCC2(CCN(CCc3ccccc3)CC2)O1 [Fenspiride hydrochloride] | -0.609 | -0.156 | -1.07 | -0.91 | -0.575 | -0.493 |
| C=CCSCC1Nc2cc(Cl)c(S(N)(=O)=O)cc2S(=O)(=O)N1 (stereo unspecified) [Althiazide] | -0.575 | -1.6 | -0.613 | -0.588 | -0.491 | -0.642 |
| Cc1ccc(/C(=C\CN2CCCC2)c2ccccn2)cc1 [Triprolidine hydrochloride] | -0.168 | 0.494 | -0.873 | -0.689 | -0.378 | -0.0781 |
| CNCCCC12CCC(c3ccccc31)c1ccccc12 [Maprotiline hydrochloride] | 1.93 | 0.295 | 1.09 | 1.4 | 2.92 | 3.38 |
| OCCOCCN1CCN(C(c2ccccc2)c2ccc(Cl)cc2)CC1 (stereo unspecified) [Hydroxyzine dihydrochloride] | 0.255 | 0.53 | 0.266 | -0.465 | 0.492 | 0.489 |
| NC[C@H]1O[C@H](O[C@H]2[C@H](O)[C@@H](O[C@H]3O[C@H](CO)[C@@H](O)[C@H](N)[C@H]3O)[C@H](N)C[C@@H]2N)[C@H](N)C[C@@H]1O [Tobramycin] | -0.535 | -1.57 | -0.669 | -0.773 | -0.528 | -0.681 |
| N=C(N=C(N)N)N1CCOCC1 [Moroxidine hydrochloride] | -0.598 | -1.32 | -1.06 | -0.892 | -0.527 | -0.669 |
